# According to ChEMBL document CHEMBL3988442, “University of Dundee, Small-Polar-MMV Screening Library” (2021):
# The campaign covered roughly 48,000 compounds. About 13,000 (27%) showed an effect of 50% or more. Some of the results follow.
# System: Wolbachia pipientis
# Test: Anti-Wolbachia Cell-Based Screen
# Format: functional
# Parameters: scale not given: in the data most compounds retested in dose-response had high values
# Conditions: 5 µM
row,SMILES,Percent Effect
1,CCC[C@H]1CN(C(=O)c2ccc3[nH]c(CO)nc3c2)C[C@@H]1N,98.53%
2,O=C(CC1CC1)N1CCC2(CC1)CC(Oc1ccccc1)CO2 (stereo not given),-7.215%
3,Cc1cc(N2CCCN(C(=O)Cc3ccc(O)c(Cl)c3)CC2)ccn1,6.362%
4,Cc1nn(C)c(N(C)C)c1CNC(C)COc1ccc(F)cc1 (stereo not given),102.4%
5,Cc1noc(OCc2csc(C)n2)n1,2.505%
6,O=C(NCc1ccccc1CN1CCOCC1)c1ccc(Br)cc1F,-0.3449%
7,COC(=O)c1ccoc1CN(C)CC(=O)NC1CCS(=O)(=O)C1 (stereo not given),105.9%
8,Cc1ccc2c(c1)nc1n2[C@@H](CNC(=O)c2cccnc2)COC1,-3.716%
9,Cc1ncsc1C(=O)NCc1cc2n(n1)CCN(C(=O)N(C)C)C2,-4.389%
10,O=C(c1ccno1)N1CCC2(CC1)C(=O)Nc1ccccc12,0.1339%
11,CC1(C)CN(CC(F)(F)F)CCN1CC(=O)NC1CCCC1,1.341%
12,CCc1cccc(NC(=O)NC2CCc3nc(C)nn3C2)c1 (stereo not given),-9.583%
13,CCCn1ncc(C2CC(=O)NCc3nc4cc(C)ccn4c32)c1C (stereo not given),7.732%
14,Cc1cn2nc(N3CCCCC3Cn3cccn3)sc2n1 (stereo not given),120.6%
15,Cc1cc(C(=O)N2CCc3c(CN(C)C)nn(C)c3C2)[nH]n1,109.1%
16,CCCN1CCC(N2CCC(Cn3cc(CC(C)O)nn3)CC2)CC1 (stereo not given),-21.76%
17,COc1ccc(Cl)cc1CS(=O)(=O)CC(=O)N(C)Cc1ccccc1F,-1.573%
18,CCc1ncc2c(n1)CN(C(=O)c1c(C)[nH]c3c1C(=O)CCC3)C2,17.5%
19,CC(C)c1ccc(O)c(C(=O)N2CCN(Cc3cscn3)CC2)c1,-2.44%
20,CCN(CC)c1ccc(C2C3=C(COC3=O)Nc3[nH]nc(C)c32)cc1 (stereo not given),4.109%
21,Cc1cc(CN(C)Cc2ccccc2N2CCCCC2)n[nH]1,185.5%
22,COCCNc1nnc(-c2cnc(C)cn2)s1,149.1%
23,Cc1cc(C(=O)NCc2cc(C)oc2C)no1,107.3%
24,CNS(=O)(=O)c1ccc(C(=O)N2CCCC2c2ccccc2)o1 (stereo not given),-8.711%

row,SMILES,Percent Effect
1,Cc1nn(CN(Cc2ccsc2)C2CC2)c(=O)c2noc(C)c12,0.1409%
2,O=C(O)c1cc(-c2ccoc2)cc(S(=O)(=O)NC2CC2)c1,13.87%
3,O=C(CCc1ccsc1)NCC1CCN(c2ccccc2)C1 (stereo not given),-7.68%
4,COc1ccc(Oc2ncccc2C(N)=O)cc1CN1CCCC1,-15.13%
5,CN(C)CCN1C[C@@H]2CN(c3ccccc3)C[C@@H]2C1=O.O=C(O)C(F)(F)F,89.24%
6,Cc1nnc(N2CCN(C)C3(CCC(=O)N(CCO)CC3)C2)s1 (stereo not given),-2.989%
7,CCOc1ccccc1OC1CCN(C(=O)c2ccc(=O)[nH]n2)CC1,-11.25%
8,Cc1nc(COc2ccc(OCC(N)=O)cc2)oc1C,23.22%
9,CC(C)N1CCC(C(=O)N[C@H](C(=O)O)c2cccc(F)c2F)CC1,23.96%
10,C[C@]1(O)CN(Cc2cscn2)CC[C@@H]1Oc1cccc(F)c1,131.8%
11,COc1cccc(C(=O)NC(C)CCN2CCOCC2)c1F (stereo not given),4.529%
12,N#CCCN(CCC#N)C(=O)c1ccc(COc2ccccc2C#N)o1,-1.523%
13,O=C(Nc1ccccc1C(=O)NCCN1CCOCC1)c1ccco1,0.2432%
14,COC(=O)c1ccc(N2CCN(CCN3CCOCC3)C(C)C2)cc1 (stereo not given),-3.012%
15,O=C(NCc1cccnc1)[C@@H]1CC[C@@H]2[C@@H](CCN2c2ncccn2)O1.O=C(O)C(F)(F)F.O=C(O)C(F)(F)F,3.562%
16,CCCn1c(C)cc(C(=O)CN2C(=O)c3ccccc3CS2(=O)=O)c1C,-1.519%
17,Cc1cccc(CN2CCCC(O)(CNCc3cccc(F)c3)C2=O)c1 (stereo not given),-1.044%
18,CCc1ccc(NC(=O)N2Cc3c(CN(C)C)nn(C)c3C2)cc1.O=C(O)C(F)(F)F,-20.31%
19,Cn1cc(CCCNC(=O)NC2CCN(c3ccccc3)C2=O)cn1 (stereo not given),20.77%
20,CN(C)c1nc2c(c(N3CCCC4(CC3)CNC(=O)O4)n1)CCCC2 (stereo not given),98.47%
21,Cc1nc(C)n(CC2CCCCN2Cc2ncc(C(C)(C)C)o2)n1 (stereo not given),8.215%
22,CN1CCCC2(CC1)CCN(C(=O)CCc1ccccc1O)CC2,-5.541%
23,COc1ccc2c(c1)nc1n2[C@@H](CNCc2cnn(C)c2)COC1,1.636%
24,COc1cc(N2C[C@@H](C)[C@](O)(C3CC3)C2)nc(N)n1,-24.25%

row,SMILES,Percent Effect
1,CCOCCC(=O)N1CCCN(c2ccccc2C)CC1,0.9002%
2,Cc1cc(C2CCCN(CCCNS(C)(=O)=O)C2)n[nH]1 (stereo not given),-11.22%
3,COCCNC(=O)N1CCN(C(C)C(=O)NC(C)C)CC1 (stereo not given),2.251%
4,CCc1cccc2cc(CNCCCN3CCOCC3)c(=O)[nH]c12,109.4%
5,COCC1c2nnn(CC3CC3)c2CCN1C(=O)CS(C)(=O)=O (stereo not given),-0.612%
6,O=C(c1ccncc1)N1CCc2[nH]nc(Nc3ccccc3)c2C1,110.2%
7,CC1CN(Cc2cccc(CN)c2)CCO1 (stereo not given),-7.811%
8,Cc1cc(=O)n(C)cc1NC(=O)Cc1cc(F)ccc1F,0.6087%
9,CN(C)[C@@H]1CCN(S(C)(=O)=O)[C@H]1Cc1ccccc1,99.96%
10,COc1ccccc1OCCCN(C)c1cc(C)nc(N)n1,-7.239%
11,CCCN(CCOC)C(=O)c1cc(Cn2c(C)nc3ccccc32)[nH]n1,142.8%
12,CN(C)C(=O)N1CCn2c(Cn3cccn3)cnc2C1,-38.04%
13,Cc1cc(C)n(CC2CN(CC(=O)NC(C3CC3)C3CC3)CCO2)n1 (stereo not given),97.21%
14,CC(C)n1cc(CN2CCCN(C(=O)CC3CCCCC3)CC2)cn1,102.4%
15,O=C(NCCc1cc2nc(-c3ccncc3)ccn2n1)C1CCOCC1,126.4%
16,c1sc(C2CCCC2)nc1CN1CCn2c(nnc2C2CC2)C1,-0.3735%
17,Cc1occc1C(=O)N1CCC2(CCN(Cc3cccs3)C2)CC1.O=C(O)C(F)(F)F,-0.4808%
18,CC(C)CN1CCC(C(=O)NCCNC(=O)c2ccoc2)CC1,9.069%
19,O=c1[nH][nH]cc1-c1ccnc(NCCN2CCCC2)n1,-6.447%
20,CN(Cc1ccccc1)CC1CC2(CO1)CN(Cc1nccs1)C2 (stereo not given),11.68%
21,N#Cc1ccnc(N2CCN(CC(O)c3cccc(F)c3)CC2)c1 (stereo not given),-9.554%
22,O=C(c1ccc(=O)[nH]n1)N1CCNCC1c1ccccc1 (stereo not given),145.5%
23,CNC(=O)CCN1CCCC1c1ccccc1Br (stereo not given),10.79%
24,CN1CCc2nc3cc(C(=O)NCc4cccs4)ccc3c(=O)n2CC1,76.54%

row,SMILES,Percent Effect
1,O=C(Cc1ccc(-c2ccccc2)cc1)N1CCOCC(O)C1 (stereo not given),-43.76%
2,CCc1nnc(Nc2cc(C)nc(C3CN(C(C)=O)CCO3)c2)s1 (stereo not given),108.4%
3,O=C(O)c1cccnc1CN1CCCC1CCc1ccccc1 (stereo not given),101.7%
4,CCCc1cncnc1N1CCC(NCCc2nc(O)cc(O)n2)CC1,12.44%
5,Cc1ncc2c(n1)CN(CC(=O)Nc1c(C)nn(C)c1C)CC2,114.4%
6,Cc1cc(C[C@@H]2CCC[C@H]2NCc2cc(C)c(O)c(C)c2)on1.O=C(O)CC(O)(CC(=O)O)C(=O)O,-7.471%
7,CC(NC(=O)CNC(=O)OC(C)(C)C)c1ccc(Cl)s1 (stereo not given),-4.782%
8,O=C(CCn1ccc2ccccc21)N1CCC(Nc2cccnn2)CC1,-13.71%
9,COc1cccc(CNCc2nnc3n2CC(C(F)(F)F)CC3)c1 (stereo not given),-16.12%
10,Cc1cnc(N2CCC(OCCN3CCCCC3)C2)nc1C (stereo not given),11.15%
11,O=C(O)C(F)(F)F.O=C1CCC2(CCCN(Cc3ccccc3F)C2)N1CC1CC1 (stereo not given),-58.45%
12,Cc1nn(C)c(C)c1C1CCCN1C(=O)c1nccnc1N (stereo not given),101%
13,CSc1ncc(Cl)c(C(=O)NC(Cc2ccccc2)C(=O)O)n1 (stereo not given),98.91%
14,Cc1nc(CCNC(=O)CC2CCN(C(C)C)CC2)sc1Cl,-9.554%
15,CNc1nc(N2CCN(CC=C(C)C)C(CCO)C2)nc2c1CCC2 (stereo not given),-3.074%
16,CC(NC(=O)NCc1ccccn1)c1ccc2c(c1)CCC(=O)N2 (stereo not given),101%
17,CC(C(=O)N(Cc1ccc(C#N)cc1)CC(F)(F)F)S(C)(=O)=O (stereo not given),-0.5778%
18,Cc1ccoc1C(=O)NCC(c1ccccc1Cl)N1CCOCC1 (stereo not given),-4.275%
19,Cc1nnc2n1CCN(C(=O)c1cn(-c3ccccc3Cl)nn1)C2,-0.6863%
20,O=C1NC(C(=O)NCc2cccnc2Oc2ccccc2F)CO1 (stereo not given),117.3%
21,COCC(=O)N1CCCC1c1csc(Nc2cnccn2)n1 (stereo not given),91.87%
22,CCC(=O)N1CCc2[nH]cnc2C12CCN(C(=O)CCS(C)(=O)=O)CC2,-8.696%
23,O=S(=O)(NCCc1c[nH]c2cc(F)ccc12)C1CCOC1 (stereo not given),22.23%
